Active and inactive are the calls of the source. How the source made its calls: active means hit-call score of the fitted dose curve at least 0.9, where 1 is the maximum; inactive means score below 0.9.
experiment: APR_HepG2_MicrotubuleCSK_1hr: Apredica 1-hour HepG2 Assay for Microtubule CSK Stabilty (AID 2282669); details: HepG2 microtubule cytoskeleton imaging, actives raise or lower the signal
Procedure: APR_HepG2_1hr is a cell-based, multiplexed-readout assay that uses HepG2, a human liver cell line, with measurements taken at 1 hour after chemical dosing in a 384-well plate.APR_HepG2_MicrotubuleCSK_1hr is one of 10 assay component(s) measured or calculated from the APR_HepG2_1hr assay. It is designed to make measurements of protein conformation, a form of conformation reporter, as detected with fluorescence intensity signals by HCS Fluorescent Imaging technology.Data from the assay component APR_HepG2_MicrotubuleCSK_1hr was analyzed into 1 assay endpoint. This assay endpoint, APR_HepG2_MicrotubuleCSK_1hr, was analyzed with bidirectional fitting relative to DMSO as the negative control and baseline of activity. Using a type of conformation reporter, measures of protein for gain or loss-of-signal activity can be used to understand the signaling at the cellular-level. Furthermore, this assay endpoint can be referred to as a primary readout, because this assay has produced multiple assay endpoints where this one serves a signaling function. To generalize the intended target to other relatable targets, this assay endpoint is annotated to the cell morphology intended target family, where the subfamily is cell conformation.
Cells were treated with dimethyl sulfoxide (DMSO) as a solvent control at a final concentration of 0.5% v/v or with compounds in DMSO with a resulting final DMSO concentration of 0.5% v/v. Compound treatment was done at concentrations of 0.39, 0.78, 1.56, 3.12, 6.24, 12.5, 25, 50, 100, and 200 uM in duplicate on each plate. Cells were treated with compounds for 1, 24, or 72 hr. Carbonyl […] m-chloro-phenylhydrazone (CCCP) and taxol were used as positive controls for mitochondrial function and cytoskeletal stability, respectively; DMSO served as the negative control for this experiment. Cells were fixed by the direct addition of 50 uL formaldehyde in Hank's Balanced Salt Solution (HBSS) to a final concentration of 3.7%. After incubation in the fixation medium for 30 min at room temperature (293-298 K), cells were rinsed twice with HBSS and treated with cell permeabilization buffer (16 uL of 0.5% Triton X-100) for 10 min at room temperature (293-298 K) before labeling. For mitochondrial membrane potential and mitochondrial measurements, pre-fixed cells were incubated with 50 uL of MitoTracker Red CMXRos (Invitrogen) at a concentration of 250 nM for 30 min before fixation. In the remaining cases, post-fixed cells were labeled by incubation with a multiplexed mixture of primary antibodies in HBSS for 60 min at room temperature (293-298 K) to detect immunoreactivity of c-Jun (1:500), phospho-histone H3 (1:100), phospho-histone H2A.x (1:200), p53 (1:400), alpha-tubulin (1:200) and Hoechst 33342 (2 ug/mL). Cells were labeled for multiplexed imaging on two separate plates: a) Hoechst 33342, MitoTracker Red, phospho-histone H3, and alpha-tubulin, and b) Hoechst 33342, phospho-histone H2A.x, and c-Jun. A final rinse with HBSS (50 uL) was performed before analysis. The primary and secondary antibodies for the proteins were phospho-histone H3 (rabbit anti-phospho-histone H3 and FITC-donkey anti-rabbit IgG), phospho-histone H2A.x (mouse anti-phospho-histone H2A.x and FITC-donkey anti-mouse IgG), c-Jun (rabbit anti-phospho-c-Jun and Cy3-donkey anti-rabbit IgG), p53 (sheep anti-p53 and Cy5-donkey anti-sheep IgG), alpha-tubulin (mouse anti-alpha-tubulin and Cy5-donkey anti-mouse IgG). These antibodies are available as the CellCiphr HepG2 assay kit (Millipore).Digital images of each well were captured using a Cellomics ArrayScan VTI (Thermo Scientific Cellomics) (0.8 NA objective, 0.63x optical coupler, and XF-93 filter set) at 20x magnification. The images were acquired using the autofocus feature of the ArrayScan instrument, which entails the following steps. First, the camera focuses on channel 1 (Hoechst 33342), where nuclei are identified. Second, a Z offset of 1 um is used for capturing mitochondria (MitoTracker Red). […]

SMILES | outcome
CN(C)C(=S)SSC(=S)N(C)C | inactive
Fc1ccc(Oc2ccnc3cc(Cl)cc(Cl)c23)cc1 | inactive
Cc1c(F)c(F)c(COC(=O)C2C(/C=C(\Cl)C(F)(F)F)C2(C)C)c(F)c1F (stereo not given) | inactive
N#Cc1cc(Br)c(O)c(Br)c1 | inactive
COc1cnc(OC)n2nc(NS(=O)(=O)c3c(OCC(F)F)cccc3C(F)(F)F)nc12 | inactive
O=C(O)c1nc(Cl)ccc1Cl | inactive
CCNc1nc(Cl)nc(NCC)n1 | inactive
Oc1ccccc1-c1ccccc1 | inactive
N#Cc1nn(-c2c(Cl)cc(C(F)(F)F)cc2Cl)c(N)c1S(=O)C(F)(F)F (stereo not given) | inactive
CC1=C(C(=O)Nc2ccccc2)SCCO1 | inactive
Cc1cc(Cl)ccc1OCC(=O)O | inactive
CC(C)C1(C)N=C(c2nc3ccccc3cc2C(=O)O)NC1=O (stereo not given) | inactive
CON(C)C(=O)Nc1ccc(Cl)c(Cl)c1 | inactive
CCOC(=O)C(Cl)Cc1cc(-n2nc(C)n(C(F)F)c2=O)c(F)cc1Cl (stereo not given) | inactive
COC(=O)c1ccccc1C(=O)OC | inactive
CCOP(=S)(OCC)SCn1c(=O)oc2cc(Cl)ccc21 | inactive
COP(=S)(OC)Oc1nc(Cl)c(Cl)cc1Cl | inactive
C#CCOS(=O)OC1CCCCC1Oc1ccc(C(C)(C)C)cc1 (stereo not given) | inactive
COc1ccc(C(c2ccc(OC)cc2)C(Cl)(Cl)Cl)cc1 | inactive
CCOC(=O)CC(SP(=S)(OC)OC)C(=O)OCC (stereo not given) | inactive

SMILES | outcome
COC(=O)N(OC)c1ccccc1COc1ccn(-c2ccc(Cl)cc2)n1 | inactive
CC(Oc1ccc(Cl)cc1Cl)C(=O)O (stereo not given) | inactive
O=C(O)COc1nc(Cl)c(Cl)cc1Cl | inactive
C=CCC1=C(C)C(OC(=O)C2C(C=C(C)C)C2(C)C)CC1=O (stereo not given) | inactive
CCCN(CCC)c1c([N+](=O)[O-])cc(S(N)(=O)=O)cc1[N+](=O)[O-] | inactive
CCc1nn(C)c(C(=O)NCc2ccc(C(C)(C)C)cc2)c1Cl | inactive
COc1nc(C)nc(NC(=O)NS(=O)(=O)c2ccccc2Cl)n1 | inactive
CC1COC(Cn2cncn2)(c2ccc(Oc3ccc(Cl)cc3)cc2Cl)O1 (stereo not given) | inactive
CCCCOC(=O)c1ccccc1C(=O)OCCCC | inactive
OC(c1ccc(Cl)cc1)(c1cncnc1)c1ccccc1Cl (stereo not given) | inactive
CCCCNC(=O)OCC#CI | inactive
CCCCNC(=O)n1c(NC(=O)OC)nc2ccccc21 | inactive
COC(=O)C=C(C)OP(=O)(OC)OC | inactive
C=CCC1=C(C)[C@@H](OC(=O)[C@@H]2[C@@H](C=C(C)C)C2(C)C)CC1=O | inactive
CCON=C(CC)C1=C(O)CC(c2c(C)cc(C)cc2C)CC1=O (stereo not given) | inactive
O=C(Nc1ccccc1)Nc1ccnc(Cl)c1 | inactive
N#CC(CCc1ccc(Cl)cc1)(Cn1cncn1)c1ccccc1 (stereo not given) | inactive
CO/C=C(/C(=O)OC)c1ccccc1Oc1cc(Oc2ccccc2C#N)ncn1 | inactive
COC(=O)C(C)Oc1ccc(Oc2ccc(Cl)cc2Cl)cc1 (stereo not given) | inactive
CCCC1COC(Cn2cncn2)(c2ccc(Cl)cc2Cl)O1 (stereo not given) | inactive

Reference: PubChem BioAssay (EPA / NIEHS)
